A short description of assay [1]: BSK_3C_Vis: BioMAP Diversity Plus: 3C Assay for Morphology Visualization (AID 2283025).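 Also: fitted both ways so gain or loss versus DMSO counts.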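 As to AC50: light microscopy image of cell morphology used as background control.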 The conditions noted are these: primary human endothelial cells (HUVEC). The method, boiled down:
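Human umbilical vein endothelial cell morphology was inspected by light microscopy 24 h after chemical dosing; scored bidirectionally relative to DMSO.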

Read-out in assay [2]: Transforming growth factor beta 1 (TGFb1), TGFB1 (gene 7040)
In words: BSK_BE3C_TGFb1: BioMAP Diversity Plus: BE3C Assay for Transforming growth factor beta 1 (TGFb1) Biomarker Activity (AID 2283036). The conditions noted are these: primary human bronchial epithelial cells; actives raise or lower the signal. The method, boiled down:
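Primary human bronchial epithelial cells dosed with chemical; TGF-b1 measured by ELISA 24 h after dosing. Bidirectional curve fitting against DMSO negative control; SRB total-protein staining in parallel cultures gauged cytotoxicity.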

Read-out in assay [3]: Transforming growth factor beta 1 (TGFb1), TGFB1 (gene 7040)
In words: BSK_KF3CT_TGFb1: BioMAP Diversity Plus: KF3CT Assay for Transforming growth factor beta 1 (TGFb1) Biomarker Activity (AID 2283072). The conditions noted are these: primary human keratinocytes with fibroblasts; actives raise or lower the signal. Summed up:
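Human keratinocyte/foreskin fibroblast co-culture; TGF-b1 measured by ELISA 24 h after dosing, fitted bidirectionally versus DMSO. Cytotoxicity checked in parallel cultures by total protein (SRB staining, 560 nm).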

Read-out in assay [4]: CD40, CD40 (gene 958)
The assay can be described thus: BSK_LPS_CD40: BioMAP Diversity Plus: LPS Assay for CD40 Biomarker Activity (AID 2283076). The conditions noted are these: primary human HUVEC with PBMC; actives raise or lower the signal. Summed up:
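In the LPS system of human endothelial cells with peripheral blood mononuclear cells, CD40 levels were read by ELISA 24 h post-treatment. Signal changes in either direction were fitted against the DMSO baseline, with parallel SRB protein staining.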

Read-out in assay [5]: Interleukin-1 alpha (IL1a), IL1A (gene 3552)
In words: BSK_LPS_IL1a: BioMAP Diversity Plus: LPS Assay for Interleukin-1 alpha (IL1a) Biomarker Activity (AID 2283080). The conditions noted are these: primary human HUVEC with PBMC; actives raise or lower the signal. The method, boiled down:
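Readout is IL-1a level by ELISA, 24 h post-dose, fitted as gain or loss relative to DMSO. System: LPS-activated human primary co-culture of vascular endothelium and peripheral blood mononuclear cells, with parallel SRB total-protein cytotoxicity.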

Read-out in assay [6]: Monocyte Chemoattractant Protein-1 (MCP1), CCL2 (gene 6347)
In words: BSK_LPS_MCP1: BioMAP Diversity Plus: LPS Assay for Monocyte Chemoattractant Protein-1 (MCP1) Biomarker Activity (AID 2283081).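 As to AC50: secreted MCP-1 protein quantified by ELISA in culture supernatant.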 The conditions noted are these: primary human HUVEC with PBMC; actives raise or lower the signal. The method, boiled down: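 Secreted MCP-1 read by ELISA at 24 h post-dosing in an LPS-activated co-culture of endothelial cells with peripheral blood mononuclear cells. Fits run in both directions, DMSO as baseline; parallel SRB staining tracks overt cytotoxicity.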

A short description of assay [7]: BSK_LPS_PGE2: BioMAP Diversity Plus: LPS Assay for Prostaglandin E2 (PGE2) Biomarker Activity (AID 2283082). The conditions noted are these: primary human HUVEC with PBMC; actives raise or lower the signal. Summed up: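 HUVEC plus human PBMC co-culture stimulated with LPS; secreted PGE2 quantified by ELISA 24 h after chemical dosing. Activity fitted bidirectionally against DMSO baseline; parallel SRB staining (0.1% SRB after 10% TCA fixation, 560 nm) flags overt cytotoxicity.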

Read-out in assay [8]: Macrophage colony-stimulating factor (MCSF), CSF1 (gene 1435)
The assay can be described thus: BSK_LPS_MCSF: BioMAP Diversity Plus: LPS Assay for Macrophage colony-stimulating factor (MCSF) Biomarker Activity (AID 2283083). The conditions noted are these: primary human HUVEC with PBMC; actives raise or lower the signal. Summed up:
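Bidirectional fitting against DMSO was applied to M-CSF levels read by ELISA at 24 h post-dose. The system pairs human umbilical vein endothelium with peripheral blood mononuclear cells; parallel SRB staining tracked cytotoxicity.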

Read-out in assay [9]: Tissue Factor, F3 (gene 2152)
In words: BSK_LPS_TissueFactor: BioMAP Diversity Plus: LPS Assay for Tissue Factor Biomarker Activity (AID 2283084). The conditions noted are these: primary human HUVEC with PBMC; actives raise or lower the signal. The method, boiled down:
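Compound was added to an endothelial cell/PBMC co-culture, and after 24 h tissue factor (CD142) was read by ELISA. Gain or loss of signal was fitted against a DMSO baseline, and parallel SRB staining (560 nm) tracked overt cytotoxicity.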

Read-out in assay [10]: Vascular cell adhesion molecule 1 (VCAM1), VCAM1 (gene 7412)
In words: BSK_LPS_VCAM1: BioMAP Diversity Plus: LPS Assay for Vascular cell adhesion molecule 1 (VCAM1) Biomarker Activity (AID 2283086). The conditions noted are these: primary human HUVEC with PBMC; actives raise or lower the signal. Summed up: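 Human umbilical vein endothelial cells co-cultured with PBMC and stimulated with LPS; VCAM-1 measured by ELISA 24 h after dosing. Bidirectional curve fitting against DMSO baseline; cytotoxicity tracked in parallel by SRB total-protein staining.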

Read-out in the next assay: CD38, CD38 (gene 952)
The assay can be described thus: BSK_SAg_CD38: BioMAP Diversity Plus: SAg Assay for CD38 Biomarker Activity (AID 2283087). The conditions noted are these: primary human HUVEC with PBMC; actives raise or lower the signal. Summed up: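 Human HUVEC plus PBMC co-culture stimulated with superantigen; CD38 measured by ELISA 24 h after chemical dosing. Fluorescence read-out, bidirectional fit against DMSO; cytotoxicity tracked in parallel by SRB and Alamar Blue.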

Read-out in assay [11]: CD40, CD40 (gene 958)
The assay can be described thus: BSK_SAg_CD40: BioMAP Diversity Plus: SAg Assay for CD40 Biomarker Activity (AID 2283088). The conditions noted are these: primary human HUVEC with PBMC; actives raise or lower the signal. Summed up:
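CD40 is measured by fluorescence ELISA in an endothelial/PBMC primary human co-culture at 24 h post-dose. Fitting is bidirectional, DMSO baseline. Parallel SRB staining (560 nm) flags cytotoxicity.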

Read-out in another assay: CD69, CD69 (gene 969)
In words: BSK_SAg_CD69: BioMAP Diversity Plus: SAg Assay for CD69 Biomarker Activity (AID 2283089).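 As to AC50: cell surface CD69 protein quantified by ELISA with fluorescence detection.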 The conditions noted are these: primary human HUVEC with PBMC; actives raise or lower the signal. The method, boiled down: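 HUVEC co-cultured with PBMC were dosed with chemical, and CD69 was measured by ELISA with fluorescence read-out 24 h later. Bidirectional curve fitting used DMSO as negative control and activity baseline.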

Read-out in assay [12]: Monocyte Chemoattractant Protein-1 (MCP1), CCL2 (gene 6347)
The assay can be described thus: BSK_SAg_MCP1: BioMAP Diversity Plus: SAg Assay for Monocyte Chemoattractant Protein-1 (MCP1) Biomarker Activity (AID 2283090). The conditions noted are these: primary human HUVEC with PBMC; actives raise or lower the signal. Summed up:
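MCP-1 levels in the endothelial–PBMC SAg co-culture were quantified by ELISA at 24 h post-dosing; both increases and decreases versus DMSO scored. Cytotoxicity monitored by SRB total protein in parallel cultures.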

Read-out in assay [13]: Monokine induced gamma interferon (MIG), CXCL9 (gene 4283)
In words: BSK_SAg_MIG: BioMAP Diversity Plus: SAg Assay for Monokine induced gamma interferon (MIG) Biomarker Activity (AID 2283092). The conditions noted are these: primary human HUVEC with PBMC; actives raise or lower the signal. Summed up: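 HUVEC plus human PBMC co-culture, chemicals dosed and MIG (CXCL9) quantified by ELISA at 24 h. Bidirectional curve fitting against DMSO as negative control and baseline, so both gain and loss of signal count as activity.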

Assay [14] is described as follows: BSK_SAg_SRB: Viability Assessment in the BioMAP Diversity Plus: SAg Assay (AID 2283096).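 Also: cells read one day after compound addition; hits may be either gain or loss of signal compared with DMSO.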 The conditions noted are these: primary human HUVEC with PBMC. The method, boiled down: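 Human umbilical vein endothelial cells co-cultured with PBMC, read 24 h after compound dosing. Total protein measured by sulforhodamine B staining (0.1% SRB after 10% TCA fixation, absorbance 560 nm); bidirectional fit versus DMSO baseline.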

A short description of assay [15]: BSK_BT_PBMCCytotoxicity: PBMC Cytotoxicity Assessment in the BioMAP Diversity Plus: BT Assay (AID 2284225).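 Also: PBMC viability measured by Alamar Blue dye reduction fluorescence.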 The conditions noted are these: primary human B cells with PBMC. The method, boiled down:
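PBMC (75,000/well) pretreated with compound 1 h, then activated with SEB and TSST-1 (20 ng/mL each final), incubated 90 h; Alamar Blue added 6 h, fluorescence read at 546/580 nm. Fitted relative to DMSO.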

Read-out in assay [16]: Secreted IgG (sIgG), gene 3500
In words: BSK_BT_sIgG: BioMAP Diversity Plus: BT Assay for Secreted IgG (sIgG) Biomarker Activity (AID 2284226). The conditions noted are these: primary human B cells with PBMC. The method, boiled down: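 Human B cell plus PBMC co-culture; secreted IgG measured by ELISA 24 h after chemical dosing. Response fitted in positive direction relative to DMSO baseline.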

The target in assay [17] is Estrogen receptor (Homo sapiens) (UniProt P03372). In words: ATG_ERa_TRANS: Attagene TRANS-FACTORIAL HepG2 Assay for human Estrogen Receptor alpha (ERa) (AID 2282970; active = hit-call score of the fitted dose curve at least 0.9, where 1 is the maximum). The conditions noted are these: HepG2 Attagene TRANS ERa GAL4 reporter, mRNA. Summed up: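 Cells: HepG2, transiently transfected. Construct: GAL4-UAS reporter units regulated by exogenous NR-Gal4 chimeras. Time: 24 h. Detection: reporter mRNA by RT-PCR, capillary electrophoresis, fluorescence. Baseline: DMSO, upward fitting.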

Assay [18] in a line: BSK_CASM3C_SRB: Viability Assessment in the BioMAP Diversity Plus: CASM3C Assay (AID 2283050). The conditions noted are these: primary human coronary artery smooth muscle cells.

Records with an inconclusive call do not appear. Active and inactive are the calls of the source. The calls were made as follows, unless noted: active = hit-call score of the fitted dose curve at least 0.9, where 1 is the maximum; inactive = score below 0.9.

Chain of Estrogen receptor (Homo sapiens) (P03372 whole entry, looked up, the tested form may be a part): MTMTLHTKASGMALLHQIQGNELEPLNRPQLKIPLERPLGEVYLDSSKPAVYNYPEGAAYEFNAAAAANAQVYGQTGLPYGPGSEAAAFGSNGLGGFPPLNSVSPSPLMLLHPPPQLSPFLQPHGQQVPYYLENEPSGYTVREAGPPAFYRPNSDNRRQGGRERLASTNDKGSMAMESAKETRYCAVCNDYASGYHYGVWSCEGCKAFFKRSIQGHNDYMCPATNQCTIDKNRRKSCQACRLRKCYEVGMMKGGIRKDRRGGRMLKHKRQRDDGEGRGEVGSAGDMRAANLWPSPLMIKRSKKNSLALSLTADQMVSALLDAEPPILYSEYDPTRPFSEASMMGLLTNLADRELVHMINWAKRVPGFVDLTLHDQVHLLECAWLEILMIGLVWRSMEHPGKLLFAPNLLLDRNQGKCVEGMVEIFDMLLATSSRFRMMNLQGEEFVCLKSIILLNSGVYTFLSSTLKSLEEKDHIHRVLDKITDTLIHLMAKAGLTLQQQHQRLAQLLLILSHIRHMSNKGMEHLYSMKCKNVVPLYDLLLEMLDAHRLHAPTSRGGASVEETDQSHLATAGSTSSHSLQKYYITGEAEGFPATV

A word on the AC50: it is the concentration at which the activity in the assay is half-maximal. Turning to `CN(C)c1ccc(C(c2ccccc2)c2ccc(N(C)C)cc2)cc1`, the AC50 in [1] was 13 µM (active); in the assay with CD40, CD40 (gene 958) [4], 20 µM (active); in [5], 34.7 µM (active); in [6], 13.2 µM (active); in assay [8], 8.45 µM (active); in assay [10], 4.93 µM (active). The AC50 was 20 µM (active) with CD38, CD38 (gene 952); 14.2 µM (active) in the assay with CD40, CD40 (gene 958) [11]; 20 µM (active) with CD69, CD69 (gene 969); 12.9 µM (active) in assay [12]; 12.6 µM (active) in assay [14]; 33.7 µM (active) in assay [15]. The half-maximal activity concentration (AC50) in assay [16] was 11.8 µM (active). For the same molecule, the outcome in [2], in [3], in [7], in assay [9] and in assay [13] was inactive.

For `CCCCCCC1CCC(=O)O1` (stereo unspecified), in assay [17], the result was inactive.

Consider `CN1CCCC1`, for which, in assay [17], the outcome was inactive.

Consider `CN(C)CCC(c1ccc(Cl)cc1)c1ccccn1` (stereo unspecified), for which the outcome was “inactive” in assay [1]; “inactive” in [2]; “inactive” in assay [18]; “inactive” in assay [3]; “inactive” in the assay with CD40, CD40 (gene 958) [4]; “inactive” in assay [5]. Besides, the outcome in assay [6] was “inactive”; in [7] it was “inactive”; in assay [8], “inactive”; in [9], “inactive”; in assay [10] it was “inactive”; in the assay with CD38, CD38 (gene 952), “inactive”. Also, the outcome in the assay with CD40, CD40 (gene 958) [11] is “inactive”; with CD69, CD69 (gene 969), “inactive”; in assay [12] it was “inactive”; in [13], “inactive”; in assay [14], “inactive”; in assay [15] it was “inactive”. Also, in assay [16], the outcome was inactive.

In the case of `CCCCCCCCCCC1CO1` (stereo unspecified), the AC50 in assay [1] was 37.8 µM (active); in [18], 31.6 µM (active); in assay [3] it was 30.3 µM (active); in assay [5], 31.8 µM (active); in assay [6], 31.7 µM (active); in assay [8], 31.6 µM (active). The AC50 was 38.5 µM (active) in [9]; 32.3 µM (active) in assay [10]; 20 µM (active) with CD40, CD40 (gene 958) [11]; 36.7 µM (active) in the assay with CD69, CD69 (gene 969). For the same molecule, the outcome in [2] is “inactive”; in assay [7] it was “inactive”; with CD38, CD38 (gene 952), “inactive”; in [12] it was “inactive”; in assay [13], “inactive”; in [14] it was “inactive”. The outcome in assay [15] and in assay [16] was inactive.

With `Cc1cc(-n2nc3ccc(Cl)cc3n2)c(O)c(C(C)(C)C)c1`, the outcome in assay [1] is “inactive”; in assay [2] it was “inactive”; in assay [18], “inactive”; in assay [3], “inactive”; with CD40, CD40 (gene 958) [4], “inactive”; in assay [5] it was “inactive”. In addition, the outcome is “inactive” in assay [6]; “inactive” in [7]; “inactive” in assay [8]; “inactive” in assay [9]; “inactive” in assay [10]; “inactive” in the assay with CD38, CD38 (gene 952). Further, the outcome is “inactive” with CD40, CD40 (gene 958) [11]; “inactive” in the assay with CD69, CD69 (gene 969); “inactive” in assay [12]; “inactive” in assay [13]; “inactive” in assay [14]; “inactive” in assay [15]. The outcome in assay [16] was inactive.

Values taken from PubChem BioAssay (EPA / NIEHS).
